Growth data for 17 compounds are collected here from PubChem BioAssay (NCI).

Some test systems named below: T-47D breast; BT-549 breast; MDA-MB-435 melanoma; SW-620 colon; MCF7 breast; HCT-116 colon; HCC-2998 colon.
What all share (test): NCI-60 one-dose screen, 48 h (100 = growth as untreated, 0 = no growth, -100 = all killed)
Holding throughout (conditions): 10 µM unless noted

About 83,000 compounds went through this panel and 20% of them were active in at least one assay; those are over-represented in the sample as a whole.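 Values shown are percent growth following 48 h exposure of cells in 96-well plates to a single concentration of compound; below 10 was considered active.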 A number with no mark means an inactive call. The source made the active and inactive calls.

For `O=C(/C=C/Nc1ccc(S(=O)(=O)O)cc1)c1ccc(F)cc1`, the growth in the test with T-47D breast is 99.4%; in the test with BT-549 breast it was 119%; with MDA-MB-435 melanoma it was 100%; in the test with SW-620 colon it was 94.8%; in the test with MCF7 breast it was 90%; in the test on HCT-116 colon, 107%. In addition, the growth with HCC-2998 colon is 106%.

For `Oc1ccc(CSc2nnc(-c3ccccc3)n2-c2ccccc2)c2cccnc12`, the growth in the test on T-47D breast is 10.1%; in the test with BT-549 breast, 25.2%; in the test on MDA-MB-435 melanoma it was 13.9%; with SW-620 colon, 11.6%; in the test on MCF7 breast, 3.8% (active); in the test on HCT-116 colon, 10.8%. Moreover, the growth in the test with HCC-2998 colon is 26.9%.

Consider `O=c1oc2ccc(-c3ccc(F)cc3F)cc2c(=O)n1-c1cccc(C(F)(F)F)c1`, for which the growth is 6.01% (active) with T-47D breast; 3.66% (active) in the test on BT-549 breast; 6.94% (active) in the test on MDA-MB-435 melanoma; 14.2% in the test on SW-620 colon; 2.43% (active) in the test with MCF7 breast; 4.36% (active) in the test on HCT-116 colon. Besides, in the test with HCC-2998 colon, the growth is 16.4%.

As for `CN1CCN(Cc2ccc(NC(=O)c3cncc(C#Cc4[nH]nc5ncncc45)c3)cc2C(F)(F)F)CC1`, the growth with T-47D breast is 39.2%; in the test with BT-549 breast, 118%; with MDA-MB-435 melanoma, 38.9%; with SW-620 colon, 31.6%; in the test on MCF7 breast it was 46%; in the test on HCT-116 colon it was 17.7%. Moreover, the growth with HCC-2998 colon is 44.3%.

In the case of `CCCCCCNC(=O)Oc1ccc(/C(=C(/C)c2ccccc2)c2ccc(OCCN(C)C)cc2)cc1`, the growth with T-47D breast was 33.1%; in the test with BT-549 breast it was 75.3%; in the test on MDA-MB-435 melanoma, 53%; in the test on SW-620 colon, 27.3%; with MCF7 breast, 18%; with HCT-116 colon, 22.6%. Moreover, the growth with HCC-2998 colon was 69.3%.

With `NC(=S)N/N=C(/C=C/c1cn(-c2ccccc2)nc1-c1ccc(Cl)cc1)c1cc2ccccc2oc1=O`, the growth is 38.7% with T-47D breast; 87.1% with BT-549 breast; 55.6% in the test with MDA-MB-435 melanoma; 29.6% in the test on SW-620 colon; 29.6% in the test with MCF7 breast; 31.1% in the test on HCT-116 colon. For the same compound, the growth in the test on HCC-2998 colon is 66%.

On to `O=c1cc(-c2ccccc2)nc2sc(-c3c[nH]c4ccc(F)cc34)nn12`, for which the growth was 27.2% in the test on T-47D breast; 56.7% with BT-549 breast; 63.7% in the test on MDA-MB-435 melanoma; 60.9% in the test on SW-620 colon; 57.9% with MCF7 breast; 57.2% with HCT-116 colon. In the test with HCC-2998 colon, the growth was 83.4%.

Turning to `CS(=O)c1nccc(-c2c(-c3ccc(F)c(OCCc4ccccc4)c3)nc3sccn23)n1` (centres undefined), the growth is 15.2% with T-47D breast; 120% with BT-549 breast; 111% in the test with MDA-MB-435 melanoma; 80.5% with SW-620 colon; -1.77% (active) with MCF7 breast; 63.2% with HCT-116 colon. Also, in the test with HCC-2998 colon, the growth is 58.6%.

With `O=C1C[C@@H](c2ccccc2)Oc2c(Cc3ccccc3O)c(O)c(Cc3cc(Cc4cc(Cc5ccccc5O)ccc4O)ccc3O)c(O)c21`, the growth in the test on T-47D breast was 94%; in the test with BT-549 breast it was 104%; in the test on MDA-MB-435 melanoma, 93.8%; with SW-620 colon, 99.3%; with MCF7 breast it was 92.2%; in the test on HCT-116 colon, 96.7%. The growth in the test on HCC-2998 colon was 106%.

Take `CS(=O)(=O)c1nccc(-c2c(-c3ccc(F)c(OCCc4ccccc4)c3)nc3sccn23)n1`: the growth is -4.49% (active) in the test on T-47D breast; 104% in the test on BT-549 breast; 104% with MDA-MB-435 melanoma; 103% in the test on SW-620 colon; 4.77% (active) in the test on MCF7 breast; 92.5% with HCT-116 colon. Further, the growth with HCC-2998 colon was -46.4% (active).

For the compound `COc1ccc([C@@H]2[C@@H](O)C(=O)N2c2cc(OC)c(OC)c(OC)c2)cc1Cl`, the growth is 103% in the test with T-47D breast; -9.18% (active) in the test with BT-549 breast; -8.49% (active) with MDA-MB-435 melanoma; 17.9% in the test with SW-620 colon; 11.5% in the test with MCF7 breast; 2.44% (active) in the test on HCT-116 colon. In addition, the growth in the test on HCC-2998 colon is 8.34% (active).

`Cc1cccc(NC(c2cc3cccc4ccc5cccc2c5c43)c2nnnn2C(C)(C)C)c1C` (centres undefined): the growth was 68.4% with T-47D breast; 99.2% with BT-549 breast; 93% with MDA-MB-435 melanoma; 93.7% in the test with SW-620 colon; 66.9% in the test with MCF7 breast; 70.5% in the test on HCT-116 colon. For the same compound, the growth in the test with HCC-2998 colon was 99.6%.

`Oc1ccc(CSc2nnc(-c3ccncc3)n2-c2ccccc2)c2cccnc12`: the growth in the test with T-47D breast is 14.5%; with BT-549 breast, 41.9%; in the test with MDA-MB-435 melanoma, 20%; with SW-620 colon it was 16.5%; in the test on MCF7 breast, 2.74% (active); with HCT-116 colon, 22.5%. Besides, the growth in the test on HCC-2998 colon was 35.9%.

Turning to `CC(C)SC1=NC(=C(C(=N1)NC2=ClC=CC=C2)C#N)C3=CC=CC=C3`, the growth in the test on T-47D breast was 55%; in the test with BT-549 breast, 110%; in the test with MDA-MB-435 melanoma, 62.3%; with SW-620 colon, 50.5%; in the test with MCF7 breast, 39.9%; in the test on HCT-116 colon, 27.9%. Also, the growth with HCC-2998 colon was 84.1%.

Take `COc1ccc(/C=N/Nc2nc(Nc3ccccc3)nc(Nc3ccc(S(N)(=O)=O)cc3)n2)cc1`: the growth is 63.1% in the test on T-47D breast; 85.7% with BT-549 breast; 76.6% with MDA-MB-435 melanoma; 72.4% in the test on SW-620 colon; 41% in the test with MCF7 breast; 50.2% in the test with HCT-116 colon. Further, the growth with HCC-2998 colon was 87%.

Take `CSc1ccc(/C(=N/N=C(N)N)c2ccccc2)cc1`: the growth was 70.9% with T-47D breast; 53.8% in the test with BT-549 breast; -18% (active) in the test on MDA-MB-435 melanoma; 25.7% in the test on SW-620 colon; 11.7% in the test on MCF7 breast; 13% in the test with HCT-116 colon. Moreover, the growth with HCC-2998 colon is 9.99% (active).

As to `CC(C)=CCc1c2c(c(O)c3c1O[C@]14C(=C[C@@H]5C[C@H]1C(C)(C)O[C@@]4(C/C=C(/C)C(=O)O)C5=O)C3=O)CC(O)C(C)(C)O2` (some centres undefined), the growth with T-47D breast was -10.2% (active); in the test with BT-549 breast, -14.3% (active); with MDA-MB-435 melanoma, -16% (active); with SW-620 colon it was -44.8% (active); in the test with MCF7 breast, -41.4% (active); with HCT-116 colon, -69.8% (active). In addition, the growth with HCC-2998 colon is -84.7% (active).
